High-throughput results: PubChem BioAssay, National Center for Advancing Translational Sciences (NCATS)
IL1B secr inh = inhibitors of inflammasome signaling (IL-1 beta secretion); THP-1 LPS/ATP IL-1B secretion, AlphaLISA, 16 h; active compounds read low; activity change, % at 57.5 µM; 360,000 compounds, 4.7% hits; in the data active = activity change below about -50%; inconclusive = mostly about -30% to -49%; also: % is scaled to controls: 0 for no effect and ±100 for the full control effect
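Secreted IL-1B measured by AlphaLISA bead assay after 16 h compound exposure of THP-1 cells; compounds (final up to 57.5 uM) added 1 h before LPS (250 ng/mL) and ATP (1.25 mM) stimulation; lower signal means less secretion.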
DT40 TDP1 no CPT = qHTS for Inhibitors of human tyrosyl-DNA phosphodiesterase 1 (TDP1): qHTS in cells in absence of CPT; DT40 Tdp1-/- hTDP1 cells, no CPT, ATP luminescence, 48 h; Potency, µM (doses to about 46.2 µM), for the others: at the highest dose activity change, negative = growth inhibition, actives largely listed as inhibitors; 420,000 compounds, 15% hits; AID 686978, 2013; also: potency is read from the fitted curve at half-maximal effect; % is scaled to controls: 0 for no effect and ±100 for the full control effect; nearly all actives have a fitted effect of over 55% in size
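Camptothecin absent (DMSO only). Human TDP1-complemented DT40 knockout cells, 400 cells/well, 37 °C for minimum 48 hr; ATP measured via CellTiter-Glo, 30 min dark incubation, luminescence.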
BCR signal inh = inhibitors of chronic active B-cell receptor signaling | 340,000 compounds, 0.05% hits | AID 493014 | Potency, µM (highest dose often 46.1 µM), for the others: at the highest dose activity change, negative = inhibition, usual class: inhibitors | ABC-DLBCL IkBa-CBG/CBR reporter, luminescence ratio, 4 h; active = well fitted inhibition curve with a large enough effect in the signal ratio, with a control signal flat, not every such curve was filed as active; inconclusive = small, poorly fitted or top-dose-only effect, or effect the other way, or a change in a side signal; the % refers to the signal ratio;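 also: potency is read from the fitted curve at half-maximal effect; plate controls were basal doxycycline-induced cells for no effect and cells given 10 µM MG132 for full effect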
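Compounds up to 46 uM were incubated four hours with TMD8 cells whose green CBG68 luciferase is fused to IkappaBalpha; red CBR luminescence normalised the signal, and concentration-effect curves were fitted to fusion, red and ratio data.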
SW480 rereplic = DNA re-replication induction in SW480 cells. SW480 DNA re-replication, Hoechst DNA content imaging, 48 h. Potency, µM (series often up to 46.1 µM), without a hit: at the top dose re-replication activation, hits mostly activators. 340,000 compounds, 1.8% hits; also: potency is read from the fitted curve at half-maximal effect; % of control where 0% means no effect; nearly all actives have a fitted effect of over 55% in size
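250 cells/well; 23 nL cpd via pin tool; 48 hr, 37 C, 5% CO2; Hoechst 40 min; imager read of total nuclear intensity, ex 405/em 500-530 nm.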
DT40 TDP1 CPT = growth inhibition of DT40 Tdp1-/-;hTDP1 cells with camptothecin (screen for TDP1 inhibitors) | Potency, µM (series often up to 46.2 µM), for inactives: at the top dose activity change, negative = growth inhibition, actives largely listed as inhibitors | 420,000 compounds, 12% hits | chicken DT40 Tdp1-/-;hTDP1 cells + 20 nM CPT, ATP luminescence, 48 h; also: potency is read from the fitted curve at half-maximal effect; % is scaled to controls: 0 for no effect and ±100 for the full control effect; nearly all actives have a fitted effect of over 55% in size
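Cell growth measured by CellTiter-Glo luminescence after a minimum 48 h, 37 C compound exposure with 20 nM CPT in Tdp1-knockout DT40 cells stably expressing hTDP1, seeded 400/well; qHTS titration format.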
MCF10A rerep = DNA re-replication induction in MCF 10a cells; MCF 10A DNA re-replication, Hoechst nuclear intensity, 48 h; 350,000 compounds, 2.9% hits; Potency, µM (highest dose often 46.1 µM), inactives show at the highest dose activity, positive = re-replication, most hits filed as activators; also: potency is read from the fitted curve at half-maximal effect; % of control where 0% means no effect; nearly all actives have a fitted effect of over 50% in size
Active calls of the source: *; i = inactive; ? = inconclusive; . = no result given; [ ] = another dose, or the depositor's remark. Sampled rows, rich in hits. Any-hit rate of the full collection: about 19%. Unless noted, calls follow the shape of the dose curve; as a rule, active = well fitted curve in the direction sought with a large enough effect; inconclusive = small, poorly fitted or top-dose-only effect, or another doubt; inactive = no such curve, though single readings can be large; an effect the other way counts as inactive or inconclusive.

SMILES	IL1B secr inh	DT40 TDP1 no CPT	BCR signal inh	SW480 rereplic	DT40 TDP1 CPT	MCF10A rerep
Fc1ccc(-c2nc3c4ccccc4ccn3c2CC2CCCCC2)cc1	30	21µM*	.	.	15µM*	.
O=C(CN1CCOCC1)Nc1cc(C(F)(F)F)ccc1Cl	-4	-22%	1%	12%	-23%	13%
Cc1cc(C(=O)NN)c(Cl)cc1Cl	3	0%	-20%	-5%	-20%	0%
O=C(N/N=C/c1c(-c2ccccc2)[nH]c2ccccc12)c1cccnc1	?	3.3µM*	?	23µM*	6.5µM*	?
CCOc1ccccc1C(=O)Nc1ccc2nc(N(CC)CC)cc(C)c2c1	.	21µM*	.	.	21µM*	.
COc1cc(OC)cc(-c2cc3nc(C)c(CCC(=O)Nc4ccccc4OC)c(C)n3n2)c1	.	23µM*	.	.	?	.
CCc1nc2c(OCc3ccc(C(F)(F)F)cc3)cccn2c1N(C=O)Cc1ccc(OC)cc1	-72*	16µM*	.	.	21µM*	.
CCCNC(=O)c1ccc(N2CCC3(CC2)CC(c2cccc(Br)c2)=NO3)c(NC(=O)c2ccccc2)c1	-10	23µM*	-2%	1%	?	7%
COc1ccc(Cl)cc1C1=CC(=O)C[C@H](c2ccc(F)cc2)C1	-1	?	?	-7%[9.22 µM]	?	?
CCOC(=O)Cc1ccc(NC(=O)N2CC(CC)Oc3ccccc32)cc1 (stereo unspecified)	.	?	.	.	16µM*	.
C=CCN1C(=O)c2ccc(C(=O)N3CCN(c4ccccc4OC)CC3)cc2C1=O	7	-14%	5%	-10%	-5%	1%
CC(C)Oc1ccccc1-c1nc(SCC(=O)c2ccc(F)cc2)n[nH]1	.	16µM*	.	.	21µM*	.
O=C(O)c1c(C(=O)O)c2ccccc2[nH]c1=O	.	-9%[9.04 µM]	.	.	-18%[9.04 µM]	.
COc1ccc(-c2noc(-c3ccc(N4CCN(C)CC4)c([N+](=O)[O-])c3)n2)cc1OC	.	3.3µM*	.	.	5.2µM*	.
CCOc1ccc(CNC(=O)C2CCN(c3nn4c(=O)cc(C)nc4s3)CC2)cc1	-4	-9%	-1%	-7%	?	6%
O=C(CSc1nccn1Cc1ccc(F)cc1)NCc1ccco1	.	-6%	.	.	-13%	.
CN(C)CCN(Cc1ccco1)C(=O)c1cc2c(s1)-c1ccccc1OC2	.	16µM*	.	.	16µM*	.
CCC1CN(CCC(=O)N2CCCN(C(=O)c3ccco3)CC2)Cc2cc(OC)ccc2O1 (stereo unspecified)	.	-5%	.	.	-9%[9.04 µM]	.
O=Cc1c(NCCN2CCCC2)c2ccccc2[nH]c1=O	9	-4%	?	-2%[9.22 µM]	11%	-2%
O=C(NCCS(=O)(=O)N1CCN(c2ccccc2)CC1)C12CC3CC(CC(C3)C1)C2	-1	21µM*	.	.	26µM*	.
CCCCn1c2ccc(F)cc2c2nnc(NN)nc21	77	?	1%	?	18µM*	0.65µM*
O=C(C1=C[C@H](c2ccccc2)C[C@H](OCc2ccc(CO)cc2)O1)N1CCN(Cc2ccc3c(c2)OCO3)CC1	-53*	21µM*	-2%	2%[9.22 µM]	?	?
CCOc1ccc(N(C(=O)c2snc(C(N)=O)c2N)C(C(=O)NCC2CCCO2)c2ccc(C)o2)cc1 (stereo unspecified)	-27	?	-18%	3%	18µM*	5%
O=C(CSc1nccn1Cc1ccccc1)Nc1ccc2c(c1)OCO2	.	-1%	.	.	?	.
O=C(Nc1ccc(S(=O)(=O)Nc2ccc(Cl)cc2)cc1)C1CCCO1 (stereo unspecified)	-17	13µM*	14%	5%	16µM*	-9%
SMILES	IL1B secr inh	DT40 TDP1 no CPT	BCR signal inh	SW480 rereplic	DT40 TDP1 CPT	MCF10A rerep
Cc1ccc(Nc2ncnc3nc[nH]c23)cc1Cl	-10	-23%	-32%	-6%	-23%	22%
CCc1nc(SCC(=O)NNC(=O)c2ccc(OC)cc2)c2ccccc2n1	-29	-16%	-10%	-22%	?	12%
CCCN(CCC)C(=O)c1nn(C)c2c1CSc1ccccc1-2	.	?	.	.	18µM*	.
COc1ccc(NC(=O)Nc2ccc(Cc3ccncc3)cc2)c(OC)c1	-51*	7%	1%	-6%	3%	?
Cc1ccc(S(=O)(=O)NNC(=O)c2cccs2)c(C)c1	i	-15%	1%	-2%	-17%	7%
Cc1cnc(C(=O)OCC(=O)c2ccc[nH]2)cn1	5	-1%	-5%	1%	-8%	-1%
COc1ccc(-c2nc3n(n2)C(c2cccnc2)C(C(N)=O)=C(C)N3)cc1 (stereo unspecified)	0	-18%	-2%	-5%	3%	-1%
CCCCCCCC/C=C\CCCCCCCC(=O)NCCc1ccc(O)c(O)c1	?	2.9µM*	2%	-33%	1µM*	1%
CCOC(=O)Cc1ccc(Nc2nc(NCCOC)nc3ccsc23)cc1	-28	15µM*	.	.	13µM*	.
C[C@]12C=CC(=O)N[C@@H]1CC[C@@H]1C2CC[C@]2(C)C(C(=O)Nc3cc(C(F)(F)F)ccc3C(F)(F)F)CC[C@@H]12 (stereo partly specified)	.	.	.	7%	.	21%
C=CCc1cccc(/C=N/NC(=O)CNc2cccc3ccccc23)c1O	28	5.8µM*	?	?	4.6µM*	?
O=C(NCc1ccccc1)c1ccc(C(=O)N(C2CCCCC2)C2CCCCC2)cc1	?	?	-9%	8%	23µM*	-2%
O=C(CSc1nc(N2CCCCC2)nc(N2CCCCC2)n1)N1CCc2ccccc21	.	.	-7%	.	.	.
OCC[C@H]1C[C@@H](O)[C@H](O)[C@]2(OCc3ccccc32)O1	22	0%	8%	-27%[9.22 µM]	8%	3%
COc1ccc(C2CC(c3ccccc3)=NN2C(=O)COC(=O)C2(C)CC2(Cl)Cl)cc1 (stereo unspecified)	-68*	?	1%	8%	?	7%
Cc1cccc(NC(=O)Cn2c(=O)n(Cc3ccccc3)c(=O)c3sc4ccccc4c32)c1	.	-18%	.	.	-13%	.
COc1cccc(S(=O)(=O)N2CCN(Cc3ccc4c(c3)OCO4)CC2)c1	0	-12%	0%	0%	5%	2%
